Experimental data from PubChem BioAssay (NCATS).
Several values for one entry are separate records, joined by “and”; a condition that tells them apart may be missing. Identical values can stand only once. Records with an inconclusive call do not appear. Activity calls are given as the source filed them. The call rests on the fitted dose curve; in most records, active means well fitted curve in the direction sought with a large enough effect; inconclusive means small, poorly fitted or top-dose-only effect, or another doubt; inactive means no such curve, though single readings can be large or run the other way.

Assay: qHTS Assay for Identifying Gametocytocidal Compounds (AID 743244);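 on max response: actives lower the fluorescent signal which means gametocytes are killed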
Conditions: P. falciparum 3D7 stage III-V gametocytes, alamarBlue, 72 h; max response: hits give low values
Description: Malaria cases and deaths have dropped 50% in 29 countries since 2000 due to the combined effects of long-lasting insecticidal bednets, indoor residual spraying, and artemisinin-based combination therapies (ACTs). This success has raised hopes for malaria eradication and consequently stimulated interest in developing new reagents that block gametocyte transmission such as novel and safe gametocytocidal drugs. However, previous drug development efforts have focused primarily on the asexual parasites that cause symptoms, but not malaria transmission. Consequently, patients can remain infectious for weeks after the clearance of asexual parasites and clinical symptoms. To be transmitted from person to person via a mosquito, the parasites must switch from asexual to sexual development and produce male and female gametocytes. Malaria gametocytes consist of five stages (I, II, III, IV and V). The late stage gametocytes (III, IV and V) are difficult to be cultured in vitro and the long lifespan of mature gametocytes allows them being transmitted from host to mosquitoes unless they are completely eliminated by gametocytocidal agents. To identify gametocytocidal compounds which are capable of killing late stage P. falciparum gametocytes, a high throughput gametocyte viability assay was employed. This assay uses oxidoreduction indicator, alamarBlue, as a general measure of metabolic activity of gametocytes. Within live cells, the nonfluorescent resazurin is reduced to resorufin, a bright red fluorescence dye. Fluorescence decreases upon treatment of gametocytocidal compounds. P. falciparum gametocyte (3D7 strain) was used in this study.
The 1536-well gametocycidal viability assay was based on the previous method of Tanaka et al. Stage III-V gametocytes were tested against three compound libraries, including 4265 compounds from NCGC pharmaceutical collection, 400 from Malaria Box library, and 550 from an internal collection of kinase inhibitors. Briefly, 2.5 ul/well incomplete medium was dispensed into each well of 1,536-well plates using the Multidrop Combi followed by 23 nl compound transferring using the NX-TR Pintool (WAKO Scientific Solutions, San Diego, CA). Then, 2.5 ul/well of gametocytes was dispensed with a seeding density of 20,000 cells/well using the Multidrop Combi. The assay plates were incubated for 72 h at 37C with 5% CO2. After addition of 5 ul/well of 2X AlamarBlue dye (Life Technologies, cat. no. DAL1100), the plates were incubated for 24 h at 37C with 5% CO2 and then were read in a fluorescence detection mode (Ex = 525 nm, Em = 598 nm) on a ViewLux plate reader (PerkinElmer).
On the % scale 0 is the no-effect control and ±100 the full control effect; potency means the concentration at half of the fitted maximal effect.

Row | Compound | max response | Potency
1 | O=C(NCCS(=O)(=O)c1ccc(C(F)(F)F)cn1)c1ccc(Cl)cc1 | 12.1% (inactive) | –
2 | CCC(=C(c1ccccc1)c1ccc(OCCN(C)C)cc1)c1ccccc1 | -26.2% (inactive) | –
3 | Clc1ccc2ncc(-c3cccc(NC4CNC4)n3)n2c1 | -0.805% (inactive) | –
4 | COc1cc2nccc(Oc3ccc(NC(=O)C4(C(=O)Nc5ccc(F)cc5)CC4)cc3)c2cc1OC | 4.76% (inactive) | –
5 | Nc1cc(C(F)(F)F)c(-c2cc(N3CCOCC3)nc(N3CCOCC3)n2)cn1 | -15.2% (inactive) | –
6 | CC(NCc1ccc2c(c1)nc(NC(=O)c1ccc(-c3cn[nH]c3)s1)n2CC(C)(C)O)C(C)(C)C (stereo not given) | – | 9.35 µM (active)
7 | C#Cc1cccc(Nc2ncnc3cc(OC)c(OCCCCCCC(=O)NO)cc23)c1 | – | 1.71 µM (active)
8 | CNC(=O)c1cc(Oc2ccc(NC(=O)Nc3cc(C(C)(C)C)nn3-c3ccc4ncccc4c3)c(F)c2)ccn1 | -28.6% (inactive) | –
9 | COc1cc2c(Oc3ccc(NC(=O)C4(C(=O)Nc5ccc(F)cc5)CC4)cc3F)ccnc2cc1OCCCN1CCOCC1 | – | 18.7 µM (active)
10 | COc1cc2ncn(-c3cc(OCc4ccccc4C(F)(F)F)c(C(N)=O)s3)c2cc1OC | 18.7% (inactive) | –
11 | CC(C)c1ccc(Cn2ccc3c4c(N)nc(NC5CC5)nc4ccc32)cc1 | – | 14.8 µM (active)
12 | C=C1C(=CC=C2CCCC3(C)[C@@H]([C@H](C)C=CC=CC(O)(CC)CC)CC[C@@H]23)C[C@@H](O)C[C@@H]1O (stereo not given in full) | -8.25% (inactive) | –
13 | CC(=O)SC[C@@H](C)C(=O)N1CCC[C@H]1C(=O)N[C@@H](Cc1ccccc1)C(=O)O | 7.13% (inactive) | –
14 | Nc1ccccc1NC(=O)c1ccc(CNc2nccc(-c3cccnc3)n2)cc1 | – | 11.8 µM (active)
15 | C[C@@H](Oc1cc(-n2cnc3ccc(CN4CCN(C)CC4)cc32)sc1C(N)=O)c1ccccc1C(F)(F)F | – | 18.7 µM (active)
16 | CN(C)CC=CC(=O)Nc1cc2c(Nc3ccc(F)c(Cl)c3)ncnc2cc1O[C@H]1CCOC1 | – | 0.935 µM (active)
17 | CN1CCC(CNc2ccc3ncc(-c4cccc(OC(F)(F)F)c4)n3n2)CC1 | – | 9.35 µM (active)
18 | CC(C)(C)OC(=O)Nc1ccc(-c2cc(C(=O)NCCCCCCC(=O)NO)no2)cc1 | – | 9.35 µM (active)
19 | O=C(O)c1ccc2cc(-c3ccc(O)c(C45CC6CC(CC(C6)C4)C5)c3)ccc2c1 | 9.89% (inactive) | –
20 | COc1cc2ncnc(Nc3ccc(F)c(Cl)c3)c2cc1NC(=O)C=CCN1CCCCC1 | – | 11.8 µM (active)

Row | Compound | max response | Potency
21 | COc1ccc(CC2SC(=O)NC2=O)cc1C(=O)NCc1ccc(C(F)(F)F)cc1 (stereo not given) | 16.4% (inactive) | –
22 | C1=CCOCc2cc(ccc2OCCN2CCCC2)Nc2nccc(n2)-c2cccc(c2)OCC1 | 17.1% (inactive) | –
23 | CN[C@H]1CCc2cc(OC)c(OC)c(OC)c2-c2ccc(OC)c(=O)cc21 | -7.45% (inactive) | –
24 | O=C(O)CO.[NH2-].[NH2-].[Pt+2] | -5.78% (inactive) | –
25 | Cc1cc(Nc2cc(N3CCN(C)CC3)nc(C=Cc3ccccc3)n2)n[nH]1 | – | 8.33 µM (active)
26 | Nc1nccc(Oc2ccc(NC(=O)c3c[nH]cc(-c4ccc(F)cc4)c3=O)cc2F)c1Cl | -5.48% (inactive) | –
27 | CCN1CCN(CC(=O)Nc2ccc(-c3cccc4c(=O)cc(N5CCOCC5)oc34)c3sc4ccccc4c23)CC1 | – | 29.6 µM (active)
28 | Nc1nc(-c2nn(Cc3ccccc3F)c3ncccc23)nc(N)c1N1CCOCC1 | -6.3% (inactive) | –
29 | Cc1ccc(-c2ncn(-c3ccc(Nc4nccc(-c5cccc(N6CCOCC6)c5)n4)cc3)n2)cn1 | – | 11.8 µM (active)
30 | Cc1nc2ccc(CN(C)c3ccc(C(=O)N[C@@H](CCC(=O)O)C(=O)O)s3)cc2c(=O)[nH]1 | 16% (inactive) and -8.64% (inactive) | –
31 | N#Cc1c(O)c2c(-c3ccc(-c4ccccc4O)cc3)csc2[nH]c1=O | 42.7% (inactive) | –
32 | C1Cc2[nH]nc(-c3nn[nH]n3)c2C1 | 38.3% (inactive) | –
33 | COc1cc(=C2C=c3ccccc3=N2)[nH]c1=Cc1[nH]c(C)cc1C | – | 7.43 µM (active)
34 | O=C(C=Cc1cccnc1)NCCCCC1CCN(C(=O)c2ccccc2)CC1 | 33.6% (inactive) | –
35 | CC[C@H](CO)Nc1nc(NCc2ccccc2)c2ncn(C(C)C)c2n1 | -4.23% (inactive) | –
36 | Cc1ccc(C(=O)Nc2ccc(CN3CCN(C)CC3)c(C(F)(F)F)c2)cc1C#Cc1cnc2cccnn12 | – | 18.7 µM (active)
37 | CN1c2cc(O)c(N=NC(N)=O)cc2CC1S(=O)(=O)O (stereo not given) | 13% (inactive) | –
38 | CCN1CCN(Cc2ccc(-c3cc4c(N[C@H](C)c5ccccc5)ncnc4[nH]3)cc2)CC1 | – | 23.5 µM (active)
39 | O=C(NC1CCNCC1)c1[nH]ncc1NC(=O)c1c(Cl)cccc1Cl | – | 1.32 µM (active) and 2.64 µM (active)
40 | CC[C@@H]1C(=O)N(C)c2cnc(Nc3ccc(C(=O)NC4CCN(C)CC4)cc3OC)nc2N1C1CCCC1 | – | 2.35 µM (active)
